PNC inhibitor = High Content Assay for Compounds that inhibit the Assembly of the Perinucleolar Compartment | activity change (PNC), negative = inhibition, % at 10 µM | PC3M PTB-GFP, PNC prevalence imaging, 16 h; active compounds read low | AID 2417, 2010 | 140,000 compounds, 3.1% hits;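 active = readout at or below -70, meaning at least 70% loss of cells showing the perinucleolar compartment, a nuclear body marking cancer cells; inconclusive = readout between -30 and a set limit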;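 also: plate controls were DMSO wells for no effect and camptothecin positive control wells for full effect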
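PC3M cells stably expressing PTB-GFP, 750–1000 cells/well, treated 16 h at 37 °C with compound (23 nl of library stock), in duplicate. After paraformaldehyde fixation and Hoechst stain, imaged at 20x; PNC prevalence scored by image analysis.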
IMPase Li cell = qHTS Assay for Identifying the Cell-Membrane Permeable IMPase Inhibitors: Potentiation with Lithium; CHO-M1 cells, IP1 TR-FRET (IP-One), carbachol + lithium; Potency, µM (series often up to 59.4 µM), for inactives: top-dose activity, negative = IMPase inhibition, hits mostly inhibitors; 210,000 compounds, 0.35% hits; AID 1457, 2008; active = well fitted curve in the direction sought with a large enough effect; inconclusive = small, poorly fitted or top-dose-only effect, or another doubt; inactive = no such curve, though single readings can be large; an effect the other way counts as inactive or inconclusive;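 also: IP1 builds up when IMPase is blocked and the TR-FRET signal falls; potency is read from the fitted curve at half-maximal effect; plate controls were basal vehicle for no effect and high inhibitor control for full effect; nearly all actives have a fitted effect of over 50% in size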
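CHO-M1, 2000 cells/well, 16–30 h culture; cpd + low Li+, 30 min 37C; lysis with d2-IP1/Eu-anti-IP1 Ab, 10 min RT; TR-FRET 665/620 ratio and 620 channel; AC50 via Hill.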
HPGD inh = qHTS Assay for Inhibitors of HPGD (15-Hydroxyprostaglandin Dehydrogenase); 15-hydroxyprostaglandin dehydrogenase [NAD(+)] (Homo sapiens), P15428; purified HPGD, NADH fluorescence kinetic, PGE2 substrate; Potency, µM, inactives show at the top dose activity change, negative = inhibition, most hits filed as inhibitors; 150,000 compounds, 4.3% hits; AID 894, 2007; also: potency is read from the fitted curve at half-maximal effect
Target sequence (P15428 whole entry, looked up): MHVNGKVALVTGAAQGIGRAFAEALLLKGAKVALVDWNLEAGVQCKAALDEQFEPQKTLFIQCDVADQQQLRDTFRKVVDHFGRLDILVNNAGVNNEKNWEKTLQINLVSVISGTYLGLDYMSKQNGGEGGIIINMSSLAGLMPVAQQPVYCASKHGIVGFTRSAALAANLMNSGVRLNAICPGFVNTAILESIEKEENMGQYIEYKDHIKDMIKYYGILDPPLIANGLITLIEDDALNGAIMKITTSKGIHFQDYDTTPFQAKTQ
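20 nM HPGD preincubated 15 min at room temperature with compound in 50 mM Tris-HCl pH 8, 0.01% Tween 20. Started with 1 mM NAD+ and 30 uM prostaglandin E2; NADH fluorescence (360/450 nm) read 5 times over 30-s intervals, last minus first.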
ALDH1A1 block = qHTS Assay for Inhibitors of Aldehyde Dehydrogenase 1 (ALDH1A1); Aldehyde dehydrogenase 1A1 (Homo sapiens), P00352; Purified ALDH1A1, NADH fluorescence, propionaldehyde substrate; Potency, µM (top dose mostly 75.3 µM), inactives show top-dose activity, negative = inhibition, actives largely listed as inhibitors; 220,000 compounds, 7.3% hits; AID 1030, 2008;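 also: potency is read from the fitted curve at half-maximal effect; plate controls were no enzyme wells and a reference inhibitor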
12-hLO inh = qHTS Assay for Inhibitors of 12-hLO (12-human lipoxygenase) | Polyunsaturated fatty acid lipoxygenase ALOX12 (Homo sapiens), P18054 | 150,000 compounds, 0.12% hits | Potency, µM (top dose mostly 57.1 µM), without a hit: at the highest dose activity change, negative = inhibition, usual class: inhibitors | purified 12-hLO, xylenol orange hydroperoxide absorbance | AID 1452, 2008; active = well fitted curve in the direction sought with a large enough effect; inconclusive = small, poorly fitted or top-dose-only effect, or another doubt; inactive = no such curve, though single readings can be large; an effect the other way counts as inactive or inconclusive; also: potency is read from the fitted curve at half-maximal effect; nearly all actives have a fitted effect of over 55% in size
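Hydroperoxide output read as Fe(III)-xylenol orange absorbance, 573-to-405 nm ratio, after 30 min reaction with 40 uM arachidonic acid. Enzyme: 150 nM purified human 12hLO, 15 min compound preincubation; 25 mM Hepes pH 7.0, room temperature.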
IMPase cell inh = qHTS Assay for Identifying the Cell-Membrane Permeable IMPase Inhibitors; CHO-M1 cells, IP1 accumulation, HTRF TR-FRET ratio; inhibition (IP1 accumulation), % at 46.1 µM; 120,000 tested, under 10 active; AID 901, 2007; active = well fitted curve in the direction sought with a large enough effect in the signal ratio, not every such curve was filed as active; inconclusive = small, poorly fitted or top-dose-only effect, or a change in a side signal; inactive = no such curve, though single readings can be large or run the other way; the % refers to the signal ratio;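 also: cells stimulated with carbachol in lithium chloride buffer; plate controls were DMSO basal wells for no effect and reference inhibitor wells for full effect; higher means more IMPase inhibition seen as more IP1 and lower FRET ratio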
Target sequence (P97697 whole entry, looked up): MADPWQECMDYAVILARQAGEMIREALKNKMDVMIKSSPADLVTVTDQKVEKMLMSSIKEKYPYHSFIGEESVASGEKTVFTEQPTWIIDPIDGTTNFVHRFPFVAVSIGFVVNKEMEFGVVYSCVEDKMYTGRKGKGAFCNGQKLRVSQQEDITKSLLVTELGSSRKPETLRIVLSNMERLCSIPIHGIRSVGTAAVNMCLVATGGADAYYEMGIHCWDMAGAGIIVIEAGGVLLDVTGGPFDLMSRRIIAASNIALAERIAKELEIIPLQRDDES
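Measured: the HTRF emission ratio (665/620 nm) plus the 620 nm donor channel, each fitted to the Hill equation to give AC50. Cells were CHO-M1 given compounds up to 46 uM and a 30 min carbachol stimulation at 37C.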
Starred values were filed as active, the others as inactive; [ ] = remark or other dose. This is a sample that favours compounds with a hit; in the whole collection about 11% have one here. Unless noted, calls follow the shape of the dose curve; as a rule, active = well fitted inhibition curve with a large enough effect (not every such curve was filed as active); inconclusive = small, poorly fitted or top-dose-only effect, or another doubt; inactive = no such curve, though single readings can be large or run the other way. Unless noted, % is scaled to controls: 0 for no effect and ±100 for the full control effect.

What do the screens show for `CC1=CCC(C(=O)O)C(C(=O)Nc2nc3ccc(S(C)(=O)=O)cc3s2)C1` (stereo unspecified)?
PNC inhibitor: 5.9; IMPase Li cell: 14.7%; HPGD inh: -17.4%; ALDH1A1 block: 0.224µM*; 12-hLO inh: 18.1%; IMPase cell inh: -9.1

Results for O=C(CNCC1CCCO1)Nc1ccccc1N1CCOCC1 (stereo unspecified) ?
PNC inhibitor: -85.5*; IMPase Li cell: -6.2%[38.3 µM]; HPGD inh: -4.2%; ALDH1A1 block: inconclusive; 12-hLO inh: -5.4%; IMPase cell inh: 1.6

What do the screens show for `CCOC(=O)c1c(N)sc2c1CCC(CC)C2` (stereo unspecified)?
PNC inhibitor: 35.6; IMPase Li cell: 16.9%[38.3 µM]; HPGD inh: inconclusive; ALDH1A1 block: inconclusive; 12-hLO inh: -24.5%; IMPase cell inh: -10.3

How did COc1ccc(Nc2nc(-c3sc(N)nc3C)cs2)cc1 do in these assays?
PNC inhibitor: inconclusive; IMPase Li cell: 28.4%[38.3 µM]; HPGD inh: -23.0%; ALDH1A1 block: 7.08µM*; 12-hLO inh: -8.1%; IMPase cell inh: -7.0

How did Cc1ccc(OCCN2C(=O)S/C(=C\c3ccc(C)o3)C2=O)cc1 do in these assays?
PNC inhibitor: 11.2; IMPase Li cell: 0.7%; HPGD inh: -10.2%; ALDH1A1 block: inconclusive; 12-hLO inh: -0.2%; IMPase cell inh: -7.8

Results for Cc1ccc2cc(C(c3nnnn3Cc3ccccc3)N3CCN(c4ccccc4)CC3)c(=O)[nH]c2c1 (stereo unspecified) ?
PNC inhibitor: -1.7; IMPase Li cell: 30.4%[38.3 µM]; HPGD inh: -8.7%; ALDH1A1 block: 25.1µM*; 12-hLO inh: -10.1%; IMPase cell inh: -0.8

Results for Cc1nn(Cc2c(F)c(F)c(F)c(F)c2F)c(C)c1NC(=O)c1ccc(COc2ccc(F)cc2)o1 ?
PNC inhibitor: 23.1; IMPase Li cell: 9.5%[38.3 µM]; HPGD inh: 4.5%; ALDH1A1 block: 5.7%; 12-hLO inh: -1.7%; IMPase cell inh: 5.5

How did O=C(NC1CCCCC1)C(c1ccc2ncccc2c1)N(Cc1ccc2c(c1)OCO2)C(=O)c1ccc2c(c1)OCCO2 (stereo unspecified) do in these assays?
PNC inhibitor: -24.5; IMPase Li cell: -0.5%; HPGD inh: -13.9%; ALDH1A1 block: 28.2µM*; 12-hLO inh: 1.8%

What do the screens show for `Cc1nn(-c2ccccc2)c(Cl)c1C(=O)NCc1cccs1`?
PNC inhibitor: inconclusive; IMPase Li cell: 6.7%; HPGD inh: 10µM*; ALDH1A1 block: -1.4%; 12-hLO inh: -0.2%; IMPase cell inh: -5.5

What do the screens show for `CCOC(=O)C1(C(C)C)Oc2ccccc2C(c2ccc(OC)cc2)=C1C(=O)OC` (stereo unspecified)?
IMPase Li cell: 15.6%; HPGD inh: inconclusive; ALDH1A1 block: -1.1%; 12-hLO inh: -1.9%[0.00818 µM]

Results for N#Cc1ccc(Oc2ccc(-c3cnc4ccccc4n3)cc2)cc1C#N ?
PNC inhibitor: -25.7; IMPase Li cell: 2.82µM*; HPGD inh: inconclusive; ALDH1A1 block: inconclusive; 12-hLO inh: -3.5%; IMPase cell inh: 2.8

How did CCOC(=O)C(C)(C)Oc1ccc(Cl)cc1 do in these assays?
IMPase Li cell: 33.5%; HPGD inh: -11.3%; ALDH1A1 block: -10.0%; 12-hLO inh: 2.8%[0.00818 µM]; IMPase cell inh: 5.0

How did O=C(O)CCSc1nc2ccccc2c(=O)[nH]1 do in these assays?
PNC inhibitor: 32.8; IMPase Li cell: 5.2%; HPGD inh: -4.8%; ALDH1A1 block: 12.0%; 12-hLO inh: 3.2%; IMPase cell inh: 4.2

How did COc1cc(/C=N/NC(=O)c2cc(-c3ccco3)nc3ccccc23)cc(OC)c1O do in these assays?
ALDH1A1 block: 22.4µM*

Results for Cc1ccc(S(=O)(=O)/C(C#N)=C/c2c[nH]c3ccccc23)cc1 ?
PNC inhibitor: inconclusive; IMPase Li cell: 36.5%[38.3 µM]; HPGD inh: -7.0%; ALDH1A1 block: 8.2%; 12-hLO inh: -19.5%; IMPase cell inh: 13.2

How did CCCCCCC1CC(CC(=O)Nc2ccc([N+](=O)[O-])cc2)C(=O)O1 (stereo unspecified) do in these assays?
PNC inhibitor: -103.5*; IMPase Li cell: 9.6%; HPGD inh: -2.6%; ALDH1A1 block: 13.7%; 12-hLO inh: 0.8%; IMPase cell inh: 8.0

How did COc1cc(CNc2ccc3[nH]c(=O)[nH]c3c2)cc(Br)c1OCC(=O)NC(C)(C)C do in these assays?
PNC inhibitor: 42.5; IMPase Li cell: 63.4%[38.3 µM]; HPGD inh: inconclusive; ALDH1A1 block: 0.316µM*; 12-hLO inh: -6.6%; IMPase cell inh: 10.0

Results for COc1ccccc1OCC(=O)NC1CCCCCC1 ?
PNC inhibitor: 24.5; IMPase Li cell: -16.6%[38.3 µM]; HPGD inh: 10µM*; ALDH1A1 block: inconclusive; 12-hLO inh: -2.2%; IMPase cell inh: inconclusive

What do the screens show for `O=C(c1ccccc1Nc1ccc(SC(F)F)cc1)N1CCCCCC1`?
PNC inhibitor: 25.5; IMPase Li cell: 33.2%[38.3 µM]; HPGD inh: -21.8%; ALDH1A1 block: -8.9%; 12-hLO inh: -6.8%; IMPase cell inh: 7.1

Results for CC(C)(C)C(=O)NC1(C(F)(F)F)C(=O)Nc2c1c(=O)[nH]c(=O)n2-c1ccccc1 (stereo unspecified) ?
IMPase cell inh: -0.2

What do the screens show for `Cn1c(=O)c(-c2cccs2)nc2cnc(OCc3ccccc3)nc21`?
IMPase Li cell: -11.9%; ALDH1A1 block: inconclusive

How did O=C(/C=C/c1ccccc1)n1cnnc1SC/C=C/c1ccccc1 do in these assays?
PNC inhibitor: -16.1; IMPase Li cell: 11.4%; HPGD inh: 14.1µM*; ALDH1A1 block: -24.4%; 12-hLO inh: 3.1%; IMPase cell inh: 0.4

Results for CC1OC(n2cc(F)c(=O)[nH]c2=O)C(O)C1O (stereo unspecified) ?
IMPase Li cell: 5.2%; HPGD inh: -8.5%; ALDH1A1 block: 3.1%; 12-hLO inh: -2.3%

How did CCOC(=O)C1=C(C)NC(C)=C(C(=O)OCC)C1c1cn(-c2ccccc2)nc1-c1ccco1 do in these assays?
PNC inhibitor: -25.4; IMPase Li cell: 8.0%[38.3 µM]; HPGD inh: 15.3%; ALDH1A1 block: inconclusive; 12-hLO inh: -3.7%; IMPase cell inh: 15.5

Results for CC1=NN(c2ccc(C)c(C)c2)C(=O)C1C(c1cccc(O)c1)C1C(=O)N(c2ccc(C)c(C)c2)N=C1C (stereo unspecified) ?
PNC inhibitor: -30.0; IMPase Li cell: -4.9%[38.3 µM]; HPGD inh: 10µM*; ALDH1A1 block: 0.708µM*; 12-hLO inh: -14.6%; IMPase cell inh: -1.4

How did CCOc1ccc(C(=O)Nc2nnc(C(C)C)s2)cc1OCC do in these assays?
PNC inhibitor: 43.6; IMPase Li cell: 22.0%[38.3 µM]; HPGD inh: 28.2µM*; ALDH1A1 block: 25.1µM*; 12-hLO inh: 3.1%; IMPase cell inh: 0.1

What do the screens show for `COC(=O)c1c(NC(=O)CN2CCC3(O)CCCCC3C2c2ccc(F)cc2)sc(C)c1C` (stereo unspecified)?
PNC inhibitor: -17.1; IMPase Li cell: 2.3%; HPGD inh: -21.0%; ALDH1A1 block: 25.1µM*; 12-hLO inh: 3.4%

How did Cc1cc(O)c(C(C)C)cc1NC1=NS(=O)(=O)c2ccccc21 do in these assays?
PNC inhibitor: 17.6; IMPase Li cell: 5.4%[38.3 µM]; HPGD inh: 8.3%; ALDH1A1 block: inconclusive; 12-hLO inh: 0.7%; IMPase cell inh: -2.0
